Results on five compounds are retold here after PubChem BioAssay.

A short description of assay [1]: small molecules captured by biotinylated probe aFSTL3 – biochemical, small-molecule microarray, fluorescence 635/667, stem cell growth factor project, primary screen (AID 1064).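 Further: measures binding of the biotinylated anti-FSTL3 antibody to printed compounds.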 The note with it: higher = more signal.
A short description of assay [2]: binders from COS7 lysate, DM2A8 probe, primary screen, torsin A project, cell lysate, small-molecule microarray, fluorescence 635/667 (AID 1065). The note with it: higher = more signal, COS7 lysate expressing mutant human TOR1A.
Assay [3] can be described thus: small molecules captured by biotinylated probe aFGF2 – biochemical, small-molecule microarray, fluorescence 635/667, stem cell growth factor project, primary screen (AID 1067).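 Further: measures binding of biotinylated aFGF2 protein to printed compounds on slides; z-score merges feature fluorescence and signal-to-noise across triplicate slides.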 The note with it: higher = more signal.
Assay [4] can be described thus: small molecules captured by biotinylated probe aFGF10 – biochemical, small-molecule microarray, fluorescence 635/667, stem cell growth factor project, primary screen (AID 1071).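 Further: score merges 667 nm spot intensity and signal to noise from triplicate slides.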 The note with it: higher = more signal.
The target in assay [5] is Neurogenic locus notch homolog protein 2 (Homo sapiens) (UniProt Q04721). The experiment in a line: small molecules binding Notch2 protein – biochemical, small-molecule microarray, 635 nm fluorescence, stem cell growth factors, primary screen (AID 1073). The note with it: higher = more signal.
Assay [6] deals with Pro-neuregulin-1, membrane-bound isoform (Homo sapiens) (UniProt Q02297). Nature of the assay: small molecules binding neuregulin-1 protein – biochemical, small-molecule microarray, fluorescence 635/667, psychiatric disease protein project, primary screen (AID 1075).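 Further: score combines 667 nm spot fluorescence with signal to noise.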 The conditions noted are these: NRG1 binding, 635 nm fluorescence, higher = more signal.
The test system of assay [7] is Neuregulin-1 EGF-like domain. Nature of the assay: small molecules binding NRG1 EGF domain – biochemical, small-molecule microarray, 635 nm fluorescence, primary screen (AID 1081).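 Further: binding of the protein to compounds printed on small-molecule microarray slides.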 The conditions noted are these: higher = more signal.
A short description of assay [8]: FRG1 expression reporter modulators in myotubes – cell-based, C2C12 myotubes, firefly/Renilla luciferase, luminescence, FRG1 inhibition for FSHD, primary screen (AID 1084). The conditions noted are these: FRG1 promoter luciferase, higher = more signal, called active from +8 up or from −8 down.
The nature of assay [9]: small molecules captured by biotinylated probe aFST – biochemical, small-molecule microarray, fluorescence 635/667, stem cell growth factor project, primary screen (AID 1086).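 Further: score merges 667 nm fluorescence with signal-to-noise of each printed compound spot.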 The conditions noted are these: higher = more signal.
Assay [10] can be described thus: binders of probe aHhip on microarray, primary screen, stem cell growth factor project, biochemical, small-molecule microarray, fluorescence 635/667 (AID 1087).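 Further: score merges spot fluorescence at 667nm with spot signal to noise ratio.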 The conditions noted are these: higher = more signal.
Assay [11] deals with PRMT1 (protein arginine N-methyltransferase 1). Nature of the assay: small molecules binding arginine methyltransferase PRMT1 – biochemical, small-molecule microarray, 635 nm fluorescence, primary screen (AID 1088).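 Further: binding of Prmt1 protein to compounds spotted on small-molecule microarray slides.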 The conditions noted are these: higher = more signal.
Assay [12] can be described thus: growth effects on S. cerevisiae YJM789 – YJM789 clinical isolate, OD600, 24 h, basal, primary screen (AID 1089).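 Further: growth of clinical yeast isolate S. cerevisiae YJM 789 seeded 1000 cells per well; test concentration not given here.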 The note with it: higher = more signal, called active from +8 up or from −8 down.
Assay [13] is described as follows: S. pombe growth modifiers, basal conditions – strain 972, OD600, 24 h, no modulator, primary screen (AID 1090).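 Further: basal condition with compound alone and no growth modifier present; test concentration not given here.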 The note with it: S. pombe 972 growth, higher = more signal, called active from +8 up or from −8 down.
Assay [14] in a line: budding yeast growth modifiers under rapamycin – strain BY4716, OD600, 96 h, primary screen (AID 1091). Further: test concentration not given here. The conditions noted are these: S. cerevisiae BY4716 + rapamycin, higher = more signal, called active from +8 up or from −8 down.
For assay [15], the target named is Torsin-1A-interacting protein 2 (Homo sapiens) (UniProt Q8NFQ8). Nature of the assay: small molecules binding lysate-expressed LULL1 – cell lysate, human LULL1 lysate, 635/667 nm fluorescence, primary screen (AID 1092).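 Further: probe is lysate of COS7 cells overexpressing human LULL1; score merges per-feature 667 nm fluorescence with signal-to-noise.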 The note with it: small-molecule microarray, hLULL1 lysate binding, 635 nm fluorescence; higher = more signal.
Assay [16] is described as follows: optical density change of DRC41 E. coli – strain DRC41, OD650, 24 h, E. coli filamentation project, primary screen (AID 1093).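 Further: MC1000 strain lacking acrAB efflux and sulA so SOS filamentation is blocked; test concentration not given here.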 The conditions noted are these: E. coli DRC41 growth, higher = more signal, called active from +8 up or from −8 down.
Assay [17] is described as follows: probe aLefty2 binding to arrayed compounds – biochemical, biotinylated probe, 635/667 nm fluorescence, primary screen (AID 1094).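 Further: score merges spot fluorescence near 667 nm with spot signal-to-noise ratio.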 The note with it: small-molecule microarray, higher = more signal.
The test system of assay [18] is Noggin (protein binding on small-molecule microarray). Nature of the assay: small molecules binding Noggin protein – biochemical, 635/667 nm fluorescence, primary screen (AID 1095).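 Further: score merges 667 nm feature fluorescence with signal to noise over triplicate slides.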 The note with it: 635 nm fluorescence, higher = more signal.
Assay [19] has as its target Neurogenic locus notch homolog protein 3 (Homo sapiens) (UniProt Q9UM47). The experiment in a line: small molecules binding NOTCH3 protein – biochemical, 635/667 nm fluorescence, primary screen (AID 1096). The note with it: small-molecule microarray, 635 nm fluorescence, higher = more signal.
The nature of assay [20]: probe aEGFR binding to arrayed compounds – biochemical, biotinylated probe, 635/667 nm fluorescence, primary screen (AID 1097).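 Further: probe is a biotinylated anti-EGFR antibody binding compounds printed on slides; score combines fluorescence near 667 nm and signal to noise of each spot.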 The conditions noted are these: small-molecule microarray, higher = more signal.

The structures appear in SMILES notation. The source made the active and inactive calls.

Chain of Neurogenic locus notch homolog protein 3 (Homo sapiens) (Q9UM47 whole entry, looked up): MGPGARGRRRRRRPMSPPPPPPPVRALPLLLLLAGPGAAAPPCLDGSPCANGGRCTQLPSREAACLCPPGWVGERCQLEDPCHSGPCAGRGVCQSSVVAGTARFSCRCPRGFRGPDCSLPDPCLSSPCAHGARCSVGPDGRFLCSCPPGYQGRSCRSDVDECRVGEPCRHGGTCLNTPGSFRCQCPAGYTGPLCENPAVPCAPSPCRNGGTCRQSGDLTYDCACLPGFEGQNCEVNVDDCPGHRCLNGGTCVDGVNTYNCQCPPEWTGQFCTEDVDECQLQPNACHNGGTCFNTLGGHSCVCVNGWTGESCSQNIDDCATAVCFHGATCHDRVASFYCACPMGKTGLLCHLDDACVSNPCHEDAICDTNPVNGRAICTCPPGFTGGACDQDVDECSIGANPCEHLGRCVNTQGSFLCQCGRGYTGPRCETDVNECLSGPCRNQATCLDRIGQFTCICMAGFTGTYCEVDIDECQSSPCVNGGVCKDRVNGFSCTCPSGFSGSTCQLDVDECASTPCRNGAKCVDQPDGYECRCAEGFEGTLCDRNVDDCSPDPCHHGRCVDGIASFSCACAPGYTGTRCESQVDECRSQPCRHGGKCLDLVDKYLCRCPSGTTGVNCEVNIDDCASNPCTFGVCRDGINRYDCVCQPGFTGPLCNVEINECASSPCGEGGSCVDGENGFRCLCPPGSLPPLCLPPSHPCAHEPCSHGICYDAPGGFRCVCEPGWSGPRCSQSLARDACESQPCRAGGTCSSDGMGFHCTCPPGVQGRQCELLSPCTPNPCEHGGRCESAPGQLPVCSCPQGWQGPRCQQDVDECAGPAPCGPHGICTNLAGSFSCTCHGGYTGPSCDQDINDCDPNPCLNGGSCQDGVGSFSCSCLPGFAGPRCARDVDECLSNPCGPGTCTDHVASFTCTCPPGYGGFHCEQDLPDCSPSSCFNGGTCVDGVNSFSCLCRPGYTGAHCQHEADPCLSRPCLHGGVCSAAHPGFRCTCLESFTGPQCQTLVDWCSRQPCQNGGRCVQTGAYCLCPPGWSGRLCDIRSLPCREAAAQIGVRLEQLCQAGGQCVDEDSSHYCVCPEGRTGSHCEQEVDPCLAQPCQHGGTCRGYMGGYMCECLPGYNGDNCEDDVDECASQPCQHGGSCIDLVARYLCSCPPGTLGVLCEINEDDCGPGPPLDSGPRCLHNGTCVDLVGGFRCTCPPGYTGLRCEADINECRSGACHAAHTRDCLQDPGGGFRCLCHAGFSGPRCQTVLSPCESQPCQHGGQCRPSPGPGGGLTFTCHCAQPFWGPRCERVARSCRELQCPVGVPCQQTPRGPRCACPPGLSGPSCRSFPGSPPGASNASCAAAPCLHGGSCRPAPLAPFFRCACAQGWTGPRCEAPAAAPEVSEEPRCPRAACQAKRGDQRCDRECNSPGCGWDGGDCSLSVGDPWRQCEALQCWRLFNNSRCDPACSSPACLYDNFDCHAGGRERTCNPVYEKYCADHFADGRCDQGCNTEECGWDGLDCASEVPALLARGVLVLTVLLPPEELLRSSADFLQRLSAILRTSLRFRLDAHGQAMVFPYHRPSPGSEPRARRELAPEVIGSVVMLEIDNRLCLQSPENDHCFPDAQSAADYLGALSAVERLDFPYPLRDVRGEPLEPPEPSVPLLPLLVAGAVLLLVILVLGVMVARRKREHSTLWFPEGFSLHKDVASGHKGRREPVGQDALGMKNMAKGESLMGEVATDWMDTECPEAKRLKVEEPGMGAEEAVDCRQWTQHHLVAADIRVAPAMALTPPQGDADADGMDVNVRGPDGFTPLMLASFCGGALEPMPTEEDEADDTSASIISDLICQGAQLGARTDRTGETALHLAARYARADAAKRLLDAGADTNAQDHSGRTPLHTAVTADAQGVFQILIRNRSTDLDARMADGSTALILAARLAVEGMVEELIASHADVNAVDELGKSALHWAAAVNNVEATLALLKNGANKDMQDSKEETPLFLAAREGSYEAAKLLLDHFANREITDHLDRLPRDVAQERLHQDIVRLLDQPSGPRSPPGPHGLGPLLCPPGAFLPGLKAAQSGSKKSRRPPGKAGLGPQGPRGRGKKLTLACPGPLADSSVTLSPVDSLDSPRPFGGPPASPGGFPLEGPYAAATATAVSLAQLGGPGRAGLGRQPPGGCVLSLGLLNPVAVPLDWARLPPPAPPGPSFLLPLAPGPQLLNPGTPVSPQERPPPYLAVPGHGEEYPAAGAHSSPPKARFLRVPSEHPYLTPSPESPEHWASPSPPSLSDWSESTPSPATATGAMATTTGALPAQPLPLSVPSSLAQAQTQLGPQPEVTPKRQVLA
Chain of Neurogenic locus notch homolog protein 2 (Homo sapiens) (Q04721 whole entry, looked up, canonical isoform): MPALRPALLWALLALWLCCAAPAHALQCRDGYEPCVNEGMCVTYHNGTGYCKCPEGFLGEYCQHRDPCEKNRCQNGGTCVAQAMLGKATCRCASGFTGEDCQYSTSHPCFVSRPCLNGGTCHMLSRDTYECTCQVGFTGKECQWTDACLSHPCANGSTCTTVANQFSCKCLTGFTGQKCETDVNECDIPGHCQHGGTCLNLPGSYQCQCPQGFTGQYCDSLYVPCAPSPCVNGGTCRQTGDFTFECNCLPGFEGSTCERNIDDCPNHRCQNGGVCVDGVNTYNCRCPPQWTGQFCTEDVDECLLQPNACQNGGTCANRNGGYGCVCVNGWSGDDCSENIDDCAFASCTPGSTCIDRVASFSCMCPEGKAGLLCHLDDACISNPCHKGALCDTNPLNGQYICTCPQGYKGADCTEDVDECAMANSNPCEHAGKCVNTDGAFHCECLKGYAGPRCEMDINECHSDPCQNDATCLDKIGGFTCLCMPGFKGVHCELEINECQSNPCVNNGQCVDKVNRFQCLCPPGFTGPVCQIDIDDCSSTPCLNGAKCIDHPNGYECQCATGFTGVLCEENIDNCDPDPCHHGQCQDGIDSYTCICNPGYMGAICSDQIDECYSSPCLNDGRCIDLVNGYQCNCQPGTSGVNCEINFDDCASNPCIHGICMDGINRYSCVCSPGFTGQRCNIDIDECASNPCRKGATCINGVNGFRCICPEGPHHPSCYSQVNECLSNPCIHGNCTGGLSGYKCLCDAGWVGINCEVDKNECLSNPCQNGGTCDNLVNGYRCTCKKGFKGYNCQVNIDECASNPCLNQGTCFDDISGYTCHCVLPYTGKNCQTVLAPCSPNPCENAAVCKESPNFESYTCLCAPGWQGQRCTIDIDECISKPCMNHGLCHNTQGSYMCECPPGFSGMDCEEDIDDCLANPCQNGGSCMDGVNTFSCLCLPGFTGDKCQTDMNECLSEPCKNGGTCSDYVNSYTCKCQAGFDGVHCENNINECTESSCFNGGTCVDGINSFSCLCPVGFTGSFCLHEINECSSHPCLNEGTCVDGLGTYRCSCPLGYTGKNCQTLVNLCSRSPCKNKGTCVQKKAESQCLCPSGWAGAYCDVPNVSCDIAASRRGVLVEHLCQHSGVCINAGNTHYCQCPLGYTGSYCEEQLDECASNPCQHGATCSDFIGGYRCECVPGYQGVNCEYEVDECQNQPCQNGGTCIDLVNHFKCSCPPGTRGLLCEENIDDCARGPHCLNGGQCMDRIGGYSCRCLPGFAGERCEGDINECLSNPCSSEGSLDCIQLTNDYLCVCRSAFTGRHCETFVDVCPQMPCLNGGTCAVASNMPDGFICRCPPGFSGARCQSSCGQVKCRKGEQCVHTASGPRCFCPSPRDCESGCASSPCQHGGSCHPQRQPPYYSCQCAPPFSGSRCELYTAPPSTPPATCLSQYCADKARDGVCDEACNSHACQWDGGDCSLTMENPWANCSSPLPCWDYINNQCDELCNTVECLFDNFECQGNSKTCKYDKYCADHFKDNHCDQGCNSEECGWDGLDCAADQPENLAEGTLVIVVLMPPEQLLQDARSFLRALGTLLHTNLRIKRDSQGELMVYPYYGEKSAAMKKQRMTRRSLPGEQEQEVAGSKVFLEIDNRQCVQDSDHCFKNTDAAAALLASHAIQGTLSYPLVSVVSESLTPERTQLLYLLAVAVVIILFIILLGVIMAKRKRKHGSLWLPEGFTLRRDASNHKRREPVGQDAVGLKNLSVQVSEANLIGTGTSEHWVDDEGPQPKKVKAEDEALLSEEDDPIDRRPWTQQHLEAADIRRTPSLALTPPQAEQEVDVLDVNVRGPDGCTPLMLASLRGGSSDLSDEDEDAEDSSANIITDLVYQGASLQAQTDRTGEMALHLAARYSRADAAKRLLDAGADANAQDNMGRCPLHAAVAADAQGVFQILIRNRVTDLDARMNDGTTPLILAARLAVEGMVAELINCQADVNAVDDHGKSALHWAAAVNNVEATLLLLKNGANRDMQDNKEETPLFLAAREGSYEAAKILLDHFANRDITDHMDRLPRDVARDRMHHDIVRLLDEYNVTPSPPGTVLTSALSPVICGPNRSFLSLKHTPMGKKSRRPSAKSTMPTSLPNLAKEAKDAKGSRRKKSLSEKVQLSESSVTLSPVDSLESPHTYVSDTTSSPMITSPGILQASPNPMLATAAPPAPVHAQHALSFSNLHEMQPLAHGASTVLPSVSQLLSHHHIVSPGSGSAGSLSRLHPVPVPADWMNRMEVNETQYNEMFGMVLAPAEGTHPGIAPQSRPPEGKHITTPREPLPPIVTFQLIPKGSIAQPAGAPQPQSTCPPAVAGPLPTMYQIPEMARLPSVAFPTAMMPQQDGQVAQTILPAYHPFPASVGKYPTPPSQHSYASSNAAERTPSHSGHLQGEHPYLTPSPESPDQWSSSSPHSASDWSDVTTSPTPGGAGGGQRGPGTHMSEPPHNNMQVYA

On to `Cc1ccc(S[C@]2(C(=O)NCC(C)C)CC(=O)N(C(C)C)[C@@H]2c2ccc(CO)cc2)cc1`, for which the composite z-score in assay [1] is -1.02; in assay [2] it was -0.691; in assay [3] it was -0.083; in assay [4], -0.293; in assay [5], -0.625; in assay [6], -0.517. Further, the composite z-score in assay [7] was -0.0249; in [9] it was 0.272; in assay [10], 0.271; in assay [11] it was 0.493; in assay [15], -0.219; in assay [17], -0.0193. Also, the figures for the composite z-score in assay [18], in assay [19] and in assay [20] were -0.197, -0.534 and -0.175, respectively. Moreover, the z-score in assay [8] is -0.781 (inactive); in assay [12] it was 0.588 (inactive); in assay [13], -2.12 (inactive); in assay [14], -0.942 (inactive); in assay [16], 0.538 (inactive).
In the case of `CC(C)C(CO)N1C(=O)[C@@H]2[C@H]3C(=O)OCC=C[C@H]3OC23C=CCN(Cc2ccccc2)C(=O)[C@@H]13` (stereo not given in full), the composite z-score in assay [1] is -0.302; in [2], -0.438; in [3], -0.116; in assay [4], -0.307; in [5] it was -0.834; in assay [6], -0.72. Besides, the composite z-score in [7] is -0.386; in [9], -0.361; in assay [10], -0.0994; in [11], -0.462; in [15], -1.04; in assay [17], -0.238. The composite z-score in assay [18] is -0.282; in [19] it was -0.316; in [20], -0.287. Besides, the z-score in [8] was -0.699 (inactive); in assay [12], -0.899 (inactive); in assay [13], -0.742 (inactive); in assay [14], -1.06 (inactive); in assay [16] it was 2.08 (inactive).
As to `C=CCN1C(=O)[C@@]2(O[C@@H](CCn3cc(CCO)nn3)[C@H]([Si](C)(C)c3ccc(OC)cc3)[C@H]2C)c2cc(N3C(=O)c4cccc5cccc3c45)ccc21`, the composite z-score is -0.323 in assay [1]; 0.749 in [2]; -0.0839 in [3]; 0.569 in [4]; 0.705 in assay [5]; 1.11 in assay [6]. For the same compound, the composite z-score in [7] was 0.813; in assay [9], 0.42; in assay [10], 0.142; in [11], 0.949; in [15] it was 0.875; in assay [17], -0.0592. The composite z-score was 0.412 in assay [18], 1.07 in [19] and -0.0332 in [20]. The z-score in [8] was -2.79 (inactive); in [12] it was -0.309 (inactive); in assay [13] it was 0.593 (inactive); in assay [14] it was 13.5 (active); in assay [16] it was 2.4 (inactive).
Take `C=C(/C(=C/C[C@H](OC(=O)c1ccncc1)c1cccc(OCCO)c1)c1cc(C(=O)OC)ccc1OC)C(C)C`: the composite z-score in [1] was -0.0743; in assay [2] it was 1.66; in assay [3], -0.113; in assay [4], 0.382; in assay [5] it was 0.191; in [6], -0.389. Moreover, the composite z-score is 0.73 in assay [7]; -0.179 in [9]; -0.0631 in assay [10]; 1.26 in assay [11]; 1.23 in [15]; -0.192 in assay [17]. The composite z-score in assay [18] is 0.126; in assay [19] it was 0.436; in [20], -0.112. In addition, the z-score is -1.23 (inactive) in [8]; 0.195 (inactive) in [12]; -0.382 (inactive) in assay [13]; 0.947 (inactive) in [14]; 1.22 (inactive) in assay [16].
Regarding `CO[C@H]1O[C@H](CO)[C@@H](OC(=O)CCc2ccccc2)[C@@H]2OC(=O)[C@H](Cc3ccccc3)C/C=C/C[C@@H](Cc3ccccc3)C(=O)O[C@@H]12`, the composite z-score in assay [1] was -0.0198; in assay [2] it was -0.106; in [3], -0.134; in assay [4], -0.357; in assay [5] it was -0.512; in [6], 0.92. Also, the composite z-score was 1.14 in assay [7]; -0.306 in assay [9]; -0.337 in [10]; 0.696 in assay [11]; 1.4 in assay [15]; -0.0905 in assay [17]. Further, the composite z-score in assay [18] was -0.748; in assay [19], -0.033; in assay [20], -0.347. Also, the z-score in [8] is -1.51 (inactive); in [12] it was -0.696 (inactive); in assay [13], -2.18 (inactive); in [14] it was 11.3 (active); in [16] it was 1.98 (inactive).
